Measurements from PubChem BioAssay (NCI).
The panel holds about 79,000 compounds, 15% with a hit somewhere; the sample as a whole holds those more often. The source made the active and inactive calls. Cut-off read from the data, not from the text of the source: active = growth inhibition above about 70%; inactive = the rest.

Key:
[1] = NCI Yeast Anticancer Drug Screen. Data for the rad50 strain (AID 155);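 note: 0% = growth of vehicle-only cultures of the same strain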; settings: S. cerevisiae rad50 strain growth inhibition, active compounds read high
How it was run: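 Inhibition values express reduced yeast growth in compound-treated cultures relative to vehicle-treated controls.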

[2] = NCI Yeast Anticancer Drug Screen. Data for the mec2-1 strain (AID 157); settings: S. cerevisiae mec2-1 strain, active compounds read high
How it was run: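 Using mec2-1 yeast: add compound, measure growth, express inhibition versus vehicle-treated cultures.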

[3] = NCI Yeast Anticancer Drug Screen. Data for the sgs1 mgt1 strain (AID 161);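 note: 0% = growth of cultures given vehicle only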; settings: S. cerevisiae sgs1 mgt1 strain, active compounds read high
How it was run: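 Compounds are added to genetically altered yeast, and growth is compared with cultures given vehicle alone to give percent inhibition.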

[4] = NCI Yeast Anticancer Drug Screen. Data for the cln2 rad14 strain (AID 165);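 note: 0% = growth equal to vehicle treated cultures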; settings: S. cerevisiae cln2 rad14 strain, active compounds read high
How it was run: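 Yeast strain cln2 rad14, bearing defects in cell cycle control and DNA repair, serves as the test system; values reflect growth inhibition compared with vehicle.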

[5] = NCI Yeast Anticancer Drug Screen. Data for the bub3 strain (AID 167); settings: S. cerevisiae bub3 mutant strain, active compounds read high
How it was run: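 Steps: expose the mutant yeast strain to compound; grow alongside vehicle-treated cultures; measure growth; express inhibition against the vehicle cultures.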

[6] = NCI Yeast Anticancer Drug Screen. Data for the mlh1 rad18 strain (AID 175); settings: S. cerevisiae mlh1 rad18 strain growth inhibition, active compounds read high
How it was run: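 Steps: expose repair-defective yeast to compound; measure growth; express inhibition against vehicle-treated controls.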

[7] = at 5.0 µM (retest, dose inferred, filed as 0.5)
[8] = at 50.0 µM (retest, dose inferred, filed as 5.0)

Measured: growth inhibition

C[N+]12CC3C4CC(C3C1)C2C4 (stereo not given)
inactive: [1]; [7] -19% | [1]; [8] -27% | [1]; at 50.0 µM 4.05% | [2]; [7] -15% | [2]; [8] -13% | [2]; at 50.0 µM -2.9% | [3]; [7] -3% | [3]; [8] 4% | [3]; at 50.0 µM 12.6% | [4]; [7] 29% | [4]; [8] 13% | [4]; at 50.0 µM 1.3% | [5]; [7] -6% | [5]; [8] -12% | [5]; at 50.0 µM 13.6% | [6]; [7] -23% | [6]; [8] -15% | [6]; at 50.0 µM 7.95%

CC(C)(Sc1cc(Cl)c(Cl)c(Cl)c1)C(=O)OCCN1CCOCC1
inactive: [4]; [7] 59% | [6]; [7] 67%
active: [1]; [7] 78% | [1]; [8] 98% | [1]; at 50.0 µM 98.2% | [2]; [7] 77% | [2]; [8] 98% | [2]; at 50.0 µM 99.6% | [3]; [7] 87% | [3]; [8] 98% | [3]; at 50.0 µM 99.4% | [4]; [8] 96% | [4]; at 50.0 µM 98.3% | [5]; [7] 76% | [5]; [8] 92% | [5]; at 50.0 µM 99.2% | [6]; [8] 98% | [6]; at 50.0 µM 97.5%

CC(=O)OC1CCC2(C)C3CCC4(C)C(C(C)CCCC(C)C)CCC4C3CCC23OC13C (stereo not given)
inactive: [1]; [7] 2% | [1]; [8] 12% | [1]; at 50.0 µM 31.9% | [2]; [7] -17% | [2]; [8] 23% | [2]; at 50.0 µM 6.2% | [3]; [7] -5% | [3]; [8] 52% | [4]; [7] -3% | [4]; [8] 6% | [4]; at 50.0 µM -19.2% | [5]; [7] -3% | [5]; [8] -4% | [5]; at 50.0 µM -8.05% | [6]; [7] 24% | [6]; [8] 59% | [6]; at 50.0 µM 35.7%
active: [3]; at 50.0 µM 72.7%

COc1ccc2nc3cc(Cl)ccc3c(NCCNc3c4ccc(Cl)cc4nc4ccc(OC)cc34)c2c1
active: [1]; [8] 97% | [1]; at 50.0 µM 98.5% | [2]; [8] 97% | [2]; at 50.0 µM 92.8% | [3]; [8] 99% | [3]; at 50.0 µM 96.2% | [4]; [8] 90% | [4]; at 50.0 µM 98.4% | [5]; [8] 97% | [5]; at 50.0 µM 99.2% | [6]; [8] 97% | [6]; at 50.0 µM 97.3%
inactive: [1]; [7] 34% | [2]; [7] 26% | [3]; [7] 20% | [4]; [7] 37% | [5]; [7] 16% | [6]; [7] 28%

CCCCCCCCOc1ccc(/C=C/C(C)=N/NC(N)=NC)cc1OC
active: [1]; [7] 98% | [1]; [8] 98% | [1]; at 50.0 µM 98.7% | [2]; [7] 98% | [2]; [8] 99% | [2]; at 50.0 µM 99% | [3]; [7] 82% | [3]; [8] 99% | [4]; [7] 72% | [4]; [8] 93% | [4]; at 50.0 µM 98.3% | [5]; [7] 97% | [5]; [8] 99% | [5]; at 50.0 µM 99% | [6]; [7] 99% | [6]; [8] 98% | [6]; at 50.0 µM 98.5%
inactive: [3]; at 50.0 µM 38.7%

Cc1cc(N(CCOS(C)(=O)=O)CCOS(C)(=O)=O)ccc1C=Nc1ccc(-c2csc(-c3ccc(Cl)cc3)n2)cc1
active: [1]; [8] 93% | [1]; at 50.0 µM 93.9% | [2]; [8] 96% | [2]; at 50.0 µM 97% | [3]; [8] 93% | [3]; at 50.0 µM 96.4% | [4]; [8] 93% | [4]; at 50.0 µM 87.7% | [5]; [8] 88% | [5]; at 50.0 µM 90.3% | [6]; [8] 95% | [6]; at 50.0 µM 94.9%
inactive: [1]; [7] 22% | [2]; [7] 17% | [3]; [7] 18% | [4]; [7] 4% | [5]; [7] -2% | [6]; [7] 57%

Cc1cccc2cc3c(cc12)c(C)cc1ccccc13
active: [2]; at 50.0 µM 75.1%
inactive: [1]; [7] -4% | [1]; [8] 6% | [1]; at 50.0 µM 64.4% | [2]; [7] -6% | [2]; [8] -9% | [3]; [7] -4% | [3]; [8] 30% | [3]; at 50.0 µM 53% | [4]; [7] -1% | [4]; [8] 1% | [4]; at 50.0 µM 51% | [5]; [7] -22% | [5]; [8] -12% | [5]; at 50.0 µM 61% | [6]; [7] -17% | [6]; [8] 2% | [6]; at 50.0 µM 63.6%

CCCCNC(=S)NC1C2CC3CC(C2)CC1C3 (stereo not given)
active: [1]; [8] 78% | [1]; at 50.0 µM 97.4% | [2]; at 50.0 µM 98.5% | [3]; [8] 90% | [3]; at 50.0 µM 97.9% | [4]; at 50.0 µM 92.2% | [5]; at 50.0 µM 90.4% | [6]; [8] 93% | [6]; at 50.0 µM 97.2%
inactive: [1]; [7] -8% | [2]; [7] -4% | [2]; [8] 64% | [3]; [7] -4% | [4]; [7] 0% | [4]; [8] 39% | [5]; [7] -8% | [5]; [8] 24% | [6]; [7] -13%

COc1cc(OC)c(SSCCCCS(=O)O)c(OC)c1
inactive: [1]; [7] 0% | [1]; [8] 14% | [1]; at 50.0 µM 10.6% | [2]; [7] 1% | [2]; [8] 44% | [2]; at 50.0 µM 21.5% | [3]; [7] 11% | [3]; [8] 55% | [3]; at 50.0 µM 41.5% | [4]; [7] -13% | [4]; [8] 25% | [4]; at 50.0 µM 44.7% | [5]; [7] 7% | [5]; [8] 63% | [5]; at 50.0 µM -26.2% | [6]; [7] 1% | [6]; [8] 36% | [6]; at 50.0 µM 40.8%

CCCCCCN(CCCCCC)CCC(=O)c1ccc2cc(Br)c3ccccc3c2c1
inactive: [1]; [7] 26% | [2]; [7] 38% | [4]; [7] 8% | [5]; [7] 20% | [6]; [7] 43%
active: [1]; [8] 85% | [1]; at 50.0 µM 98.6% | [2]; [8] 95% | [2]; at 50.0 µM 98.6% | [3]; [7] 75% | [3]; [8] 94% | [3]; at 50.0 µM 97.9% | [4]; [8] 87% | [4]; at 50.0 µM 96.8% | [5]; [8] 92% | [5]; at 50.0 µM 98.6% | [6]; [8] 84% | [6]; at 50.0 µM 97.7%
